The panel holds about 83,000 compounds, 20% with a hit somewhere; the sample as a whole holds those more often.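 Compound tested at a single concentration for 48 hours in 96-well plates; a percent growth value below 10 was scored as active.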 Calls of active or inactive are those of the source.
Assays:
Assay in all cases: NCI-60 one-dose screen, 48 h (100 = growth as untreated, 0 = no growth, -100 = all killed)
Settings in all cases: 10 µM unless noted
HCT-15 colon = system: HCT-15 colon
HT29 colon = system: HT29 colon
SNB-75 CNS = system: SNB-75 CNS
SNB-19 CNS = system: SNB-19 CNS
U251 CNS = system: U251 CNS
PC-3 prostate = system: PC-3 prostate
SK-MEL-5 melanoma = system: SK-MEL-5 melanoma
UACC-62 melanoma = system: UACC-62 melanoma
SK-MEL-28 melanoma = system: SK-MEL-28 melanoma
LOX IMVI melanoma = system: LOX IMVI melanoma

Measured: growth

Cc1cccc(N2CCC(=O)NC2=S)c1
inactive: HCT-15 colon 107% | HT29 colon 113% | SNB-75 CNS 92.5% | SNB-19 CNS 99.4% | U251 CNS 104% | PC-3 prostate 98.3% | SK-MEL-5 melanoma 101% | UACC-62 melanoma 96.4% | SK-MEL-28 melanoma 110%

N#CC1CCc2c(c(-c3ccc4nc(N)sc4c3)nc3ccc4[nH]ncc4c23)C1 (stereo not drawn)
inactive: HCT-15 colon 30% | HT29 colon 15.4% | SNB-75 CNS 25.2% | SNB-19 CNS 67.7% | U251 CNS 46.7% | PC-3 prostate 21.8% | SK-MEL-5 melanoma 11.5% | UACC-62 melanoma 36.2% | LOX IMVI melanoma 34.2% | SK-MEL-28 melanoma 54.9%

CCCCC#Cc1c(I)n(C)c(=O)[nH]c1=O
inactive: SNB-75 CNS 82.6% | SNB-19 CNS 99.7% | PC-3 prostate 60.2% | SK-MEL-5 melanoma 62.5%
active: HCT-15 colon -92.5% | HT29 colon -75.3% | U251 CNS 2.73% | UACC-62 melanoma -13.5% | LOX IMVI melanoma -63.7% | SK-MEL-28 melanoma -85.6%

CC1=C(C(=O)Nc2ccccc2)C(c2ccc3c(c2)OCO3)NC(=S)N1 (stereo not drawn)
inactive: HCT-15 colon 101% | HT29 colon 109% | SNB-75 CNS 107% | SNB-19 CNS 96.2% | U251 CNS 104% | PC-3 prostate 95.3% | SK-MEL-5 melanoma 102% | UACC-62 melanoma 97.5% | LOX IMVI melanoma 96.2% | SK-MEL-28 melanoma 112%

NC(=O)c1cnc(Nc2cccc(N)c2)nc1NCCCNC(=O)C1CCC1
inactive: HCT-15 colon 101% | HT29 colon 92.9% | SNB-75 CNS 53.8% | SNB-19 CNS 82.8% | U251 CNS 64.8% | PC-3 prostate 72.4% | SK-MEL-5 melanoma 84.6% | UACC-62 melanoma 70% | LOX IMVI melanoma 68.7% | SK-MEL-28 melanoma 92%

CN(C)c1ccc(/C=C(\C#N)c2cc3ccccc3[nH]2)cc1
active: HT29 colon 5.51%
inactive: HCT-15 colon 23.6% | SNB-75 CNS 10.9% | SNB-19 CNS 29.5% | U251 CNS 17.4% | PC-3 prostate 28.3% | SK-MEL-5 melanoma 13% | UACC-62 melanoma 30.9% | SK-MEL-28 melanoma 54.7%

C#Cc1cccc(Nc2nc(C)nc3cc(NC(=O)CCl)ccc23)c1
active: HCT-15 colon -63.7% | HT29 colon -84% | SNB-75 CNS -94.7% | SNB-19 CNS -32.9% | U251 CNS -93.9% | PC-3 prostate -81.2% | SK-MEL-5 melanoma -94% | UACC-62 melanoma -46.5% | LOX IMVI melanoma -81.7% | SK-MEL-28 melanoma -81.9%

COc1cccc(C(=O)NNc2nc(Cl)nc(Cl)n2)c1
inactive: HCT-15 colon 98.2% | HT29 colon 98.8% | SNB-75 CNS 87.4% | SNB-19 CNS 93% | U251 CNS 99.2% | PC-3 prostate 97.4% | SK-MEL-5 melanoma 96.1% | UACC-62 melanoma 101% | SK-MEL-28 melanoma 105%

CCN(CC)CCN1C(=O)c2c(c(C)c3c(oc4ccc(OC)cc43)c2C)C1=O
inactive: HCT-15 colon 90% | HT29 colon 87.5% | SNB-75 CNS 116% | SNB-19 CNS 88% | U251 CNS 87.3% | PC-3 prostate 90.7% | SK-MEL-5 melanoma 82.7% | UACC-62 melanoma 97% | LOX IMVI melanoma 93.3% | SK-MEL-28 melanoma 91.6%

COc1ccccc1N(C(C)=O)C1=C(Cl)C(=O)c2ccccc2C1=O
inactive: SNB-75 CNS 24.8% | SNB-19 CNS 34% | SK-MEL-28 melanoma 21.2%
active: HCT-15 colon 4.27% | HT29 colon 6.98% | U251 CNS 8.36% | PC-3 prostate 3.3% | SK-MEL-5 melanoma -69.9% | LOX IMVI melanoma 4.88%

COc1cc(-c2nc3c(ncc4ccc(=O)n(-c5ccccc5)c43)s2)cc(OC)c1OC
inactive: HCT-15 colon 78.6% | HT29 colon 84.2% | SNB-75 CNS 56% | SNB-19 CNS 86.1% | U251 CNS 80.3% | PC-3 prostate 56.9% | SK-MEL-5 melanoma 68.5% | LOX IMVI melanoma 58.4% | SK-MEL-28 melanoma 78.3%

COc1ccc(C(=O)/C=C/c2ccc(N3CCCCC3)cc2)cc1OC
inactive: HCT-15 colon 94.9% | HT29 colon 95.1% | SNB-75 CNS 84.3% | SNB-19 CNS 91.3% | U251 CNS 95.6% | PC-3 prostate 81% | SK-MEL-5 melanoma 90.4% | LOX IMVI melanoma 97.1% | SK-MEL-28 melanoma 102%

O=C(Oc1ccc(CCl)cc1)c1ccccc1
active: HCT-15 colon -87.4% | HT29 colon -58.4% | SNB-75 CNS -98.6% | SNB-19 CNS -86.4% | U251 CNS -86.3% | PC-3 prostate -91.3% | SK-MEL-5 melanoma -99% | LOX IMVI melanoma -85.1% | SK-MEL-28 melanoma -75.6%

O=C(CCSc1nnc2n(Cc3ccccc3)c(=O)c3c4c(sc3n12)CCCC4)N1CCN(c2ccccc2)CC1
inactive: HCT-15 colon 96.9% | HT29 colon 93.7% | SNB-75 CNS 93.5% | SNB-19 CNS 99.8% | U251 CNS 106% | PC-3 prostate 102% | SK-MEL-5 melanoma 99.9% | UACC-62 melanoma 108% | SK-MEL-28 melanoma 87.4%

CCSc1oc(C)nc1[P+](c1ccccc1)(c1ccccc1)c1ccccc1
active: SK-MEL-5 melanoma 1.8%
inactive: HCT-15 colon 92.1% | HT29 colon 16.7% | SNB-75 CNS 35.1% | SNB-19 CNS 19.3% | U251 CNS 20.2% | PC-3 prostate 19.6% | UACC-62 melanoma 28.7% | SK-MEL-28 melanoma 65.5%

O=C1c2ccccc2C(=O)c2c1cc1c(c2[N+](=O)[O-])OCO1
active: SNB-75 CNS -13.4% | U251 CNS -13.3% | PC-3 prostate -3.71%
inactive: HCT-15 colon 13.7% | HT29 colon 32.5% | SNB-19 CNS 21.7% | SK-MEL-5 melanoma 80% | UACC-62 melanoma 15.2% | SK-MEL-28 melanoma 103%

Cc1ccc(-c2nc(N3CCNCC3)c3oc(-c4ccc(C)cc4)nc3n2)cc1
inactive: SNB-75 CNS 89% | SNB-19 CNS 39.1% | SK-MEL-5 melanoma 96.5% | SK-MEL-28 melanoma 83.6%
active: HCT-15 colon -88% | HT29 colon -94.7% | U251 CNS -98.5% | PC-3 prostate -90.2% | LOX IMVI melanoma -79.6%

O=S(=O)(NCCCNc1nccc(-c2c(-c3cccc(F)c3)nc3occn23)n1)c1ccc(F)cc1
inactive: HCT-15 colon 58.3% | HT29 colon 21.9% | SNB-75 CNS 73.5% | SNB-19 CNS 84.9% | U251 CNS 56.1% | PC-3 prostate 29.4% | SK-MEL-5 melanoma 32.7% | LOX IMVI melanoma 44.7% | SK-MEL-28 melanoma 64.2%

C=C1C(=O)O[C@H]2[C@H]1CC/C(Cn1cc(CCC)nn1)=C\CC[C@@]1(C)O[C@@H]21
inactive: SNB-75 CNS 75.8% | SNB-19 CNS 73.3% | U251 CNS 73.7% | PC-3 prostate 64.4% | SK-MEL-5 melanoma 53.1%
active: HCT-15 colon -1.47% | HT29 colon -9.05% | LOX IMVI melanoma -29.3% | SK-MEL-28 melanoma 7.96%

NS(=O)(=O)c1ccc(-c2cc(-c3nnc(SCC(=O)Nc4ccc(C(=O)/C=C/c5ccc(Cl)cc5)cc4)n3-c3ccccc3)c3ccccc3n2)cc1
inactive: HCT-15 colon 94.7% | HT29 colon 94.9% | SNB-75 CNS 54% | SNB-19 CNS 86.8% | U251 CNS 81.1% | PC-3 prostate 79.8% | SK-MEL-5 melanoma 92.8% | LOX IMVI melanoma 88% | SK-MEL-28 melanoma 97%

CCOC(=O)c1c(C)c2c(n1Cc1ccccc1)CSCC2=O
active: HT29 colon 7.91% [100 µM] | SNB-75 CNS -13.9% [100 µM] | PC-3 prostate 7.17% [100 µM] | SK-MEL-5 melanoma -86.5% [100 µM] | LOX IMVI melanoma -24.4% [100 µM]
inactive: HCT-15 colon 11.7% [100 µM] | SNB-19 CNS 13.8% [100 µM] | U251 CNS 17.5% [100 µM] | SK-MEL-28 melanoma 27.8% [100 µM]

O=C(O)[C@@H](Cc1ccc2ccccc2c1)NC(=O)n1c2ccccc2c2ccccc21
inactive: HCT-15 colon 21.1% | SNB-75 CNS 20.1% | SNB-19 CNS 25.4% | U251 CNS 14.8% | PC-3 prostate 26.7% | LOX IMVI melanoma 35.9% | SK-MEL-28 melanoma 63.3%
active: HT29 colon 4.59% | SK-MEL-5 melanoma 3.91%

NC1=Nc2cc(OCCCCN3Cc4ccccc4C3)c(OCC3CC3)cc2C12CCCC2
inactive: SNB-75 CNS 71.5% | SNB-19 CNS 76.9% | U251 CNS 24.2% | PC-3 prostate 44.1%
active: HCT-15 colon 3.13% | HT29 colon 2.03% | SK-MEL-5 melanoma -91.5% | LOX IMVI melanoma -80.7% | SK-MEL-28 melanoma -81.4%

O=C(NNC(=O)c1nc2cc(F)ccc2n2cccc12)c1cnccn1
inactive: HCT-15 colon 24.3% | HT29 colon 31.2% | SNB-75 CNS 77.1% | SNB-19 CNS 33% | U251 CNS 20.3% | PC-3 prostate 43.7% | SK-MEL-5 melanoma 42.7% | LOX IMVI melanoma 26.7% | SK-MEL-28 melanoma 36.4%

C#CCNC(=O)[C@]1(C)CCC[C@@]2(C)[C@H]1CC=C1C=C(C(C)C)CC[C@@H]12
inactive: HCT-15 colon 94.8% | HT29 colon 102% | SNB-75 CNS 86.5% | SNB-19 CNS 101% | U251 CNS 106% | PC-3 prostate 95.4% | SK-MEL-5 melanoma 102% | UACC-62 melanoma 92.1% | SK-MEL-28 melanoma 111%

Nc1[nH]n2cc(-c3ccc(F)cc3)nc2c1N=Nc1ccc(S(N)(=O)=O)cc1
inactive: HCT-15 colon 60.4% | HT29 colon 83.6% | SNB-75 CNS 56.4% | SNB-19 CNS 86.4% | U251 CNS 76.4% | PC-3 prostate 80.6% | SK-MEL-5 melanoma 76.9% | LOX IMVI melanoma 64.5% | SK-MEL-28 melanoma 84.8%

CN1CCN(C(=S)SCCCCOc2cc(=O)oc3ccccc23)CC1
inactive: HCT-15 colon 88.3% | HT29 colon 78.5% | SNB-75 CNS 93.8% | SNB-19 CNS 94.7% | U251 CNS 87% | PC-3 prostate 72.7% | SK-MEL-5 melanoma 69.5% | UACC-62 melanoma 73.9% | SK-MEL-28 melanoma 109%

O=P(O)(O)OCC1OC(n2cnc3c(NCc4ccco4)ncnc32)C(O)C1O (stereo not drawn)
active: HCT-15 colon 5.11% | SNB-75 CNS 8.93% | PC-3 prostate 9.01% | LOX IMVI melanoma -30.9%
inactive: HT29 colon 16.7% | SNB-19 CNS 31.9% | U251 CNS 38.3% | SK-MEL-5 melanoma 40.2% | SK-MEL-28 melanoma 87%

Reference: PubChem BioAssay (NCI)
